Results as given in PubChem BioAssay (Tox21).
Inconclusive results are not listed. Active and inactive are the calls of the source. Unless noted, the call rests on the fitted dose curve; in most records, active means well fitted curve in the direction sought with a large enough effect in the repeat runs; inconclusive means weak or mixed curves; inactive means no such curve, though single readings can be large; an effect the other way counts as inactive or inconclusive.

What was measured:
[1] = qHTS assay to identify small molecule antagonists of the vitamin D receptor (VDR) signaling pathway - cell viability counter screen (AID 743225); further: nearly all actives have a fitted effect of over 50% in size; further: potency means the concentration at half of the fitted maximal effect
In short: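 In this counter screen, VDR-bla HEK 293T cells receive test compound plus 3 nM final calcitriol for 16 h at 37C. Room-temperature steps of 2 h with the beta-lactamase substrate, then 30 min with CellTiter-Glo, precede the luminescence read.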

[2] = qHTS assay to identify small molecule agonists of the NFkB signaling pathway - cell viability counter screen (AID 1159515; calls by dose curve; further: nearly all actives have a fitted effect of over 55% in size; further: potency means the concentration at half of the fitted maximal effect)
In short: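 Luminescence from CellTiter-Glo (30 min, room temperature) gives viability, measured in the same wells as the beta-lactamase reporter read. Cells were NFkB-bla ME-180, 2,000 per well, treated 5 hr with compounds.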

[3] = qHTS assay to identify small molecule agonists of the endoplasmic reticulum stress response signaling pathway - cell viability counter screen (AID 1159517; calls by dose curve; further: nearly all actives have a fitted effect of over 50% in size; further: potency means the concentration at half of the fitted maximal effect)
In short: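 Cells, HeLa ESRE-bla; density, 1,500/well; dosing, 5 hr at 37 C, 5% CO2; readout, CellTiter-Glo luminescence after 30 min RT.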

[4] = qHTS assay to identify small molecule antagonists of the retinoid-related orphan receptor gamma (ROR-gamma) signaling pathway - cell viability counter screen (AID 1159520); further: nearly all actives have a fitted effect of over 50% in size; further: potency means the concentration at half of the fitted maximal effect
In short: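 Cytotoxicity was read from cellular ATP (CellTiter-Glo luminescence) after 16 hr at 37 C with 1 uM doxycycline induction. The inducer was added 2 hr after compound transfer to Tet-on ROR gamma CHO cells.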

[5] = target: Nuclear receptor ROR-gamma (Homo sapiens) (UniProt P51449); experiment: qHTS assay to identify small molecule antagonists of the retinoid-related orphan receptor gamma (ROR-gamma) signaling pathway (AID 1159521; further: nearly all actives have a fitted effect of over 50% in size; further: potency means the concentration at half of the fitted maximal effect)
In short: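 Screening format: cell-based luciferase reporter in CHO cells with doxycycline-inducible RORγ. Compound pre-exposure lasts 2 h, doxycycline is 1 uM final, induction runs 16 h at 37 C, and ONE-Glo luminescence is read.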

[6] = qHTS assay to identify small molecule agonists of the AP-1 signaling pathway - cell viability counter screen (AID 1159525; calls by dose curve; further: nearly all actives have a fitted effect of over 55% in size; further: potency means the concentration at half of the fitted maximal effect)
In short: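 Luminescent ATP readout (Cell Titer Glo, 30 min RT), normalised to DMSO and tetra n-octyl ammonium bromide controls. Cells were ME-180 AP-1-bla in 0.5% dialyzed FBS Opti-MEM, with a 5 h, 37 °C compound exposure.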

[7] = qHTS assay to identify small molecule antagonists of the retinoid acid receptor (RAR) signaling pathway - cell viability counter screen (AID 1159551); further: nearly all actives have a fitted effect of over 35% in size; further: potency means the concentration at half of the fitted maximal effect
In short: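 Luminescent ATP quantitation (CellTiter-Glo) gave cell viability in C3RL4 cells exposed to test chemicals for 6 h at 37 C alongside 1 uM final retinol.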

[8] = qHTS assay to identify small molecule antagonists of the retinoic acid receptor (RAR) signaling pathway (AID 1159552; further: nearly all actives have a fitted effect of over 50% in size; further: potency means the concentration at half of the fitted maximal effect)
In short: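 Using a RARE-driven luciferase construct in C3RL4 cells, retinol at 1 uM final provided the agonist stimulus while compounds were co-applied. After 6 hours at 37 C, luminescence was recorded to flag inhibitors of retinol signaling.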

[9] = qHTS assay to identify small molecule antagonists of the estrogen related receptor (ERR) signaling pathway from Tox21 library - cell viability counter screen (AID 1224834); further: nearly all actives have a fitted effect of over 30% in size; further: potency means the concentration at half of the fitted maximal effect
In short: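 Fluorescence from CellTiter-Fluor gives the viability read-out, taken 30 min after reagent addition. Before that, ERR cells seeded 6 h earlier were incubated with compounds for 17.5 h at 37 C.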

[10] = qHTS assay to identify small molecule agonists of the RXR signaling pathway - cell viability counter screen (AID 1159529); further: nearly all actives have a fitted effect of over 50% in size; further: potency means the concentration at half of the fitted maximal effect
In short: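 Viability read-out for the RXR-alpha agonist qHTS: luminescent CellTiter-Glo signal after 30 min at RT. HEK 293T bla reporter cells, 2% charcoal-stripped FBS, 16 hr compound incubation; tetraoctyl ammonium bromide as cytotoxic control.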

[11] = qHTS assay to identify small molecule agonists of the retinoic acid receptor (RAR) signaling pathway (AID 1159553)
In short: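 Luminescence from a RARE-driven luciferase reporter in C3RL4 cells served as the read-out, measured after 30 min with detection reagent at room temperature. Compounds in DMSO were applied for 6 hr at 37 C following overnight seeding.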

[12] = target: Retinoic acid receptor RXR-alpha (Homo sapiens) (UniProt P19793); experiment: qHTS assay to identify small molecule agonists of the RXR signaling pathway (AID 1159527; calls by dose curve; further: nearly all actives have a fitted effect of over 35% in size)
In short: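 Fluorescence ratio readout (460 vs 530 nm) from GeneBLAzer RXR-alpha HEK 293T cells after 16 hr compound treatment; cells seeded 5 hr beforehand in low-serum, charcoal-stripped medium.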

[13] = qHTS assay to identify small molecule agonists of the AP-1 signaling pathway (AID 1159526; calls by dose curve)
[14] = qHTS assay to identify small molecule agonists of the estrogen related receptor (ERR) signaling pathway (AID 1224820)
In short: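 Quantitative HTS of the LOPAC library used NTP ERR reporter cells treated 18 h at 37 C. Signal is luminescence after One-Glo addition and a 30 min room-temperature incubation.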

[15] = system: estrogen-related receptor alpha (ERRalpha) with PGC-1alpha coactivator, human; experiment: qHTS assay to identify small molecule antagonists of the estrogen related receptor signaling pathway with the pleiotropic PPARgamma coactivator (PGC) (AID 1224821; calls by dose curve)
In short: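 Quantitative HTS for antagonism: PGC/ERR cells received compounds after 6 h attachment and were incubated 18 h at 37 C, with luminescence (One-Glo) as the endpoint.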

[16] = qHTS assay to identify small molecule antagonists of the estrogen related receptor signaling pathway with the pleiotropic PPARgamma coactivator (PGC) cell viability counter screen (AID 1224822; further: series mostly up to about 46 µM)
In short: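 Cells: PGC/ERR, 2,000/well, 1536-well format. Pre-incubation 6 h, 37 C/5% CO2. Compound exposure 17.5 h, 37 C. Detection: CellTiter-Fluor, 30 min, fluorescence.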

[17] = qHTS assay to identify small molecule agonists of the estrogen related receptor signaling pathway with the pleiotropic PPARgamma coactivator (PGC) (AID 1224823)
In short: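 Cell-based luciferase assay in the NTP-supplied PGC/ERR line, 2,000 cells/well; 18 h compound exposure at 37 C, luminescence after One-Glo.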

[18] = qHTS assay to identify small molecule antagonists of the estrogen related receptor (ERR) signaling pathway - cell viability counter screen (AID 1224818);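 further: series mostly up to about 46 µM; viability measured after 17.5 h of compound exposure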
In short: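 Multiplexed counter screen to separate cytotoxic compounds from true ERR modulators. ERR cells received DMSO-dissolved compounds after a 6 h pre-incubation, were exposed 17.5 h at 37 C, then assayed with CellTiter-Fluor fluorescence.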

Sequence of Retinoic acid receptor RXR-alpha (Homo sapiens) (P19793 whole entry, looked up): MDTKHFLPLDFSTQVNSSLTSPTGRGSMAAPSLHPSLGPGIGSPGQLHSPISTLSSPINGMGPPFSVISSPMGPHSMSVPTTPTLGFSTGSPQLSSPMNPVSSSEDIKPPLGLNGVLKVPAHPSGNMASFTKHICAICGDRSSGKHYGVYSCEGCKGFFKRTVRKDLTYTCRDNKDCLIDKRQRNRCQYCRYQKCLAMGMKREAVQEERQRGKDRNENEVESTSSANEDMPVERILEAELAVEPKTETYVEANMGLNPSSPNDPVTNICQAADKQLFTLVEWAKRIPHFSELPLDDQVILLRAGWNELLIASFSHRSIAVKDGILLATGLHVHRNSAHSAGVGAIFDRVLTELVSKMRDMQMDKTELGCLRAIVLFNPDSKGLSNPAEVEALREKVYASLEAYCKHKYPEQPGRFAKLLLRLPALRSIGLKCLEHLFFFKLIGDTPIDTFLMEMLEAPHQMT

SMILES: Oc1cc2ccccc2c2ccccc12
- Potency [1]: 4.36 µM (active)
- Potency [2]: 4.9 µM (active)
- Potency [3]: 11 µM (active)
- Potency [4]: 17.2 µM (active)
- Potency [5]: 12.2 µM (active)
- Potency [6]: 11 µM (active)
- Potency [7]: 27.3 µM (active)
- Potency [8]: 13.7 µM (active)
- Potency [9]: 8.63 µM (active)

SMILES: O=C(Nc1cccc(C(F)(F)F)c1)c1cc(Br)cc(Br)c1O
- Potency [1]: 17.4 µM (active)
- Potency [2]: 54.9 µM (active)
- Potency [3]: 24.5 µM (active)
- Potency [4]: 10.9 µM (active)
- Potency [5]: 1.37 µM (active)
- Potency [10]: 21.9 µM (active)
- Potency [8]: inactive
- Potency [11]: inactive

SMILES: CCN(C(=O)c1cc(C)cc(OC[C@H](C)Nc2ccncc2)c1)C(C)C
- Potency [1]: inactive
- Potency [2]: inactive
- Potency [3]: inactive
- Potency [4]: inactive
- Potency [5]: inactive
- Potency [6]: inactive
- Potency [7]: inactive
- Potency [8]: inactive
- Potency [11]: inactive
- Potency [9]: inactive

SMILES: O=S1(=O)CC(Cl)(Cl)C(Cl)(Cl)C1
- Potency [1]: 4.36 µM (active)
- Potency [2]: 5.49 µM (active)
- Potency [3]: 4.9 µM (active)
- Potency [4]: 6.11 µM (active)
- Potency [5]: 2.17 µM (active)
- Potency [6]: 4.9 µM (active)
- Potency [10]: 4.36 µM (active)
- Potency [7]: 15.4 µM (active)
- Potency [9]: 15.4 µM (active)

SMILES: Nc1ccc2c3c(cccc13)-c1ccccc1-2
- Potency [2]: inactive
- Potency [3]: inactive
- Potency [4]: inactive
- Potency [5]: inactive
- Potency [6]: inactive
- Potency [7]: inactive

SMILES: Cc1nc(-c2ccc3c(c2)CCN(CCC2CCC(NC(=O)/C=C/c4ccc(F)cc4)CC2)CC3)no1 (stereo not given)
- Potency [2]: inactive
- Potency [3]: inactive
- Potency [4]: 15.4 µM (active)
- Potency [5]: 1.94 µM (active)
- Potency [10]: inactive
- Potency [7]: inactive

SMILES: CC1=NC(C)OC1C (stereo not given)
- Potency [1]: inactive
- Potency [2]: inactive
- Potency [3]: inactive
- Potency [4]: inactive
- Potency [5]: inactive
- Potency [12]: inactive
- Potency [10]: inactive
- Potency [7]: inactive
- Potency [8]: inactive
- Potency [11]: inactive

SMILES: CCCCCCCC[N+](CCCCCCCC)(CCCCCCCC)CCCCCCCC
- Potency [1]: 7.75 µM (active)
- Potency [2]: 24.5 µM (active)
- Potency [3]: 43.6 µM (active)
- Potency [4]: 8.62 µM (active)
- Potency [5]: 6.1 µM (active)
- Potency [6]: 15.5 µM (active)
- Potency [10]: 13.8 µM (active)
- Potency [7]: 27.3 µM (active)
- Potency [9]: 24.3 µM (active)

SMILES: CCCCCCCC[P+](CCCCCCCC)(CCCCCCCC)CCCCCCCC
- Potency [2]: 5.46 µM (active)
- Potency [3]: 13.7 µM (active)
- Potency [4]: 6.82 µM (active)
- Potency [5]: 1.71 µM (active)
- Potency [6]: 12.2 µM (active)
- Potency [10]: 3.87 µM (active)
- Potency [7]: 54.2 µM (active)
- Potency [9]: 9.63 µM (active)

SMILES: [Cl][Bi]([Cl])([c]1ccccc1)([c]1ccccc1)[c]1ccccc1
- Potency [1]: 2.44 µM (active)
- Potency [2]: 54.6 µM (active)
- Potency [3]: 38.7 µM (active)
- Potency [4]: 12.1 µM (active)
- Potency [5]: 2.16 µM (active)
- Potency [10]: 2.74 µM (active)
- Potency [7]: 54.2 µM (active)
- Potency [8]: 3.83 µM (active)
- Potency [9]: 13.6 µM (active)

SMILES: CC(C)(C)c1ccc(C(=O)CCCN2CCC(OC(c3ccccc3)c3ccccc3)CC2)cc1
- Potency [2]: 23.9 µM (active)
- Potency [3]: 23.9 µM (active)
- Potency [4]: 21.1 µM (active)
- Potency [5]: 11.9 µM (active)
- Potency [6]: 15.1 µM (active)
- Potency [10]: 15.1 µM (active)
- Potency [8]: 26.6 µM (active)
- Potency [9]: 23.7 µM (active)

SMILES: CCCCCCCCCCCCCCCC[N+](C)(C)CCN(Cc1ccc(OC)cc1)c1ncccn1
- Potency [1]: 19 µM (active)
- Potency [2]: 23.9 µM (active)
- Potency [3]: 21.3 µM (active)
- Potency [4]: 29.8 µM (active)
- Potency [5]: 33.5 µM (active)
- Potency [6]: 21.3 µM (active)
- Potency [7]: 29.8 µM (active)
- Potency [9]: 29.8 µM (active)

SMILES: O=C(OCC1CO1)C1CCCCC1C(=O)OCC1CO1 (stereo not given)
- Potency [2]: inactive
- Potency [3]: inactive
- Potency [4]: inactive
- Potency [5]: inactive
- Potency [13]: inactive
- Potency [10]: inactive

SMILES: O=C(O)c1cc(O)c2c(c1)C(=O)c1cccc(O)c1C2=O
- Potency [1]: inactive
- Potency [2]: inactive
- Potency [3]: inactive
- Potency [4]: inactive
- Potency [5]: inactive
- Potency [6]: inactive
- Potency [10]: inactive
- Potency [7]: inactive
- Potency [9]: inactive

SMILES: OCCN1CCN(CC/C=C2/c3ccccc3Sc3ccc(C(F)(F)F)cc32)CC1
- Potency [1]: 23.9 µM (active)
- Potency [2]: 26.8 µM (active)
- Potency [3]: 23.9 µM (active)
- Potency [4]: 29.8 µM (active)
- Potency [5]: 26.6 µM (active)
- Potency [6]: 23.9 µM (active)
- Potency [10]: 19 µM (active)
- Potency [8]: 26.6 µM (active)
- outcome [14]: inactive
- Potency [15]: inactive
- Potency [16]: inactive
- outcome [17]: inactive

SMILES: CCCCCCCCCCCCCCCCCC[N+](C)(C)C
- Potency [1]: 3.9 µM (active)
- Potency [2]: 55.1 µM (active)
- Potency [3]: 49.1 µM (active)
- Potency [4]: 54.6 µM (active)
- Potency [5]: 6.13 µM (active)
- Potency [10]: 24.6 µM (active)
- Potency [8]: 54.6 µM (active)
- Potency [9]: 61.3 µM (active)

SMILES: CCCCCCCCCCCC[N+](C)(C)CCCCCCCCCCCC
- Potency [1]: 24.5 µM (active)
- Potency [2]: 21.9 µM (active)
- Potency [3]: 43.6 µM (active)
- Potency [4]: 27.3 µM (active)
- Potency [5]: 19.3 µM (active)
- Potency [6]: 30.9 µM (active)
- Potency [10]: 15.5 µM (active)
- Potency [7]: 43.3 µM (active)
- Potency [9]: 27.3 µM (active)

SMILES: CCC(CN)=C(c1ccccc1)c1ccccc1
- Potency [2]: inactive
- Potency [3]: inactive
- Potency [4]: inactive
- Potency [6]: inactive
- Potency [10]: inactive
- Potency [7]: inactive

SMILES: CN(C)[C@@H]1C(=O)C(C(N)=O)=C(O)[C@@]2(O)C(=O)C3=C(O)c4c(O)ccc(Cl)c4[C@@H](O)[C@H]3C[C@@H]12
- Potency [1]: inactive
- Potency [2]: inactive
- Potency [3]: inactive
- Potency [4]: inactive
- Potency [6]: inactive
- Potency [13]: inactive
- Potency [10]: inactive
- Potency [7]: inactive
- Potency [8]: inactive
- Potency [11]: inactive
- Potency [18]: inactive
- outcome [14]: inactive
- Potency [15]: inactive
- Potency [16]: inactive
- outcome [17]: inactive
